The values below come from ChEMBL document CHEMBL1961873, “Compounds: GSK PKIS; Assays: Nanosyn kinase panel” (2012).

Each structure is given as a SMILES string.

Assay [1] deals with T1, Tyrosine-protein kinase receptor TYRO3 (Homo sapiens) (UniProt Q06418).
T1 sequence (whole entry): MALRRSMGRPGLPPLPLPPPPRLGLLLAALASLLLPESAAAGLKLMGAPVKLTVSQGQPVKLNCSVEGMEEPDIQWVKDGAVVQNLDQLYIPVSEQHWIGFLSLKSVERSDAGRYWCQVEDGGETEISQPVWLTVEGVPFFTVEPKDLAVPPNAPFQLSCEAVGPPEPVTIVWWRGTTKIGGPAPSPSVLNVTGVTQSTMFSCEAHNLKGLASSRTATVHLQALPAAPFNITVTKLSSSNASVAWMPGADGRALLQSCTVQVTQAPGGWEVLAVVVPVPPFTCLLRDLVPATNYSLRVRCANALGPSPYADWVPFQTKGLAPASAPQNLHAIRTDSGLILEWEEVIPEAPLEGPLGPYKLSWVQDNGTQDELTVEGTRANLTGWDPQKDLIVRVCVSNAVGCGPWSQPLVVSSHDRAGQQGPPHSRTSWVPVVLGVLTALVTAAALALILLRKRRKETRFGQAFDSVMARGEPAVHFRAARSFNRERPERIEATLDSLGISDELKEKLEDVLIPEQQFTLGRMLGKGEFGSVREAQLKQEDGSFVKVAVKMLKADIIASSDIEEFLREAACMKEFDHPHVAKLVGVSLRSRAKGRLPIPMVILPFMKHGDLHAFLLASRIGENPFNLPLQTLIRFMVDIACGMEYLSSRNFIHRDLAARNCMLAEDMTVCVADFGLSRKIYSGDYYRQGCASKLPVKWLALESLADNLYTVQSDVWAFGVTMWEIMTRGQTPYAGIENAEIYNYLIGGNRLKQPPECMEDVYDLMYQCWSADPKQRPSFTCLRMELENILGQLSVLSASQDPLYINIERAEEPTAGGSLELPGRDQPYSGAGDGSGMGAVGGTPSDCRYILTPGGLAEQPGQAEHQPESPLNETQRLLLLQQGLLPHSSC
The note with it: at 1 µM.

The target in assay [2] is Tyrosine-protein kinase Yes (Homo sapiens) (UniProt P07947). Conditions: at 0.1 µM.
Chain of Tyrosine-protein kinase Yes (Homo sapiens) (P07947 2-543 limits assumed): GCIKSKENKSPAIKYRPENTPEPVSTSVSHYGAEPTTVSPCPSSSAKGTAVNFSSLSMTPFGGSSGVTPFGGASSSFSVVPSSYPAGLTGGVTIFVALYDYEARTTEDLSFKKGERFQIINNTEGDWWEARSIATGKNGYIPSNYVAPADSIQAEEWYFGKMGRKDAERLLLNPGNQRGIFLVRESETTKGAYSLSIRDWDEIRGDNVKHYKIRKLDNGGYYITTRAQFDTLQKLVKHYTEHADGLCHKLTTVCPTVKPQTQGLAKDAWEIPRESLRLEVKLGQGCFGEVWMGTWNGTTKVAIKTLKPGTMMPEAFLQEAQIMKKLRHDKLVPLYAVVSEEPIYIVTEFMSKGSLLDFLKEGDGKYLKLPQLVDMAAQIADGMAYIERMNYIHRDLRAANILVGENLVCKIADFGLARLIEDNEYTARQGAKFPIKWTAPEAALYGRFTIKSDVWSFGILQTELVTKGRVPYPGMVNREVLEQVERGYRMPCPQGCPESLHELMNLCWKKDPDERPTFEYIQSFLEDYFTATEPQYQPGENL
Assay [3] has the same target. Conditions: at 1 µM.
Assay [4] concerns the target T2, Tyrosine-protein kinase ZAP-70 (Homo sapiens) (UniProt P43403).
T2 sequence (whole entry): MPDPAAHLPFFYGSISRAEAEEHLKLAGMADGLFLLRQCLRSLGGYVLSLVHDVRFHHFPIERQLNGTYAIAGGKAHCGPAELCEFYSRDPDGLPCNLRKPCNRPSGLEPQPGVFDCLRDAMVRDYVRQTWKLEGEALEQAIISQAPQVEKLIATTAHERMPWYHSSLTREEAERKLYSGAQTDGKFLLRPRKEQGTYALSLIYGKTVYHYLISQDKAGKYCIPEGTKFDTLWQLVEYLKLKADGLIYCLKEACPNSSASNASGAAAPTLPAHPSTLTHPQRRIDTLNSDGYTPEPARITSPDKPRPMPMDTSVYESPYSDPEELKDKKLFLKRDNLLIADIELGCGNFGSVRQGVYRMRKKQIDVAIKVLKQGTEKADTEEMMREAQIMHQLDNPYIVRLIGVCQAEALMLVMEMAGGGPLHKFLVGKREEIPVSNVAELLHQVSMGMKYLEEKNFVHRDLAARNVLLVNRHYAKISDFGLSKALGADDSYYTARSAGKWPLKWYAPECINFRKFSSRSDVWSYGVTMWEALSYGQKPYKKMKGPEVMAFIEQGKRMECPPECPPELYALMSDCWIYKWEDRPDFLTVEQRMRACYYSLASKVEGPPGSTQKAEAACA
Conditions: at 0.1 µM.

Assay [5] has as its target T2, Tyrosine-protein kinase ZAP-70 (Homo sapiens). The note with it: at 1 µM.
The target in assay [6] is Serine/threonine-protein kinase B-raf (Homo sapiens) (UniProt P15056). Conditions: at 0.1 µM.
Chain of Serine/threonine-protein kinase B-raf (Homo sapiens) (P15056 whole entry): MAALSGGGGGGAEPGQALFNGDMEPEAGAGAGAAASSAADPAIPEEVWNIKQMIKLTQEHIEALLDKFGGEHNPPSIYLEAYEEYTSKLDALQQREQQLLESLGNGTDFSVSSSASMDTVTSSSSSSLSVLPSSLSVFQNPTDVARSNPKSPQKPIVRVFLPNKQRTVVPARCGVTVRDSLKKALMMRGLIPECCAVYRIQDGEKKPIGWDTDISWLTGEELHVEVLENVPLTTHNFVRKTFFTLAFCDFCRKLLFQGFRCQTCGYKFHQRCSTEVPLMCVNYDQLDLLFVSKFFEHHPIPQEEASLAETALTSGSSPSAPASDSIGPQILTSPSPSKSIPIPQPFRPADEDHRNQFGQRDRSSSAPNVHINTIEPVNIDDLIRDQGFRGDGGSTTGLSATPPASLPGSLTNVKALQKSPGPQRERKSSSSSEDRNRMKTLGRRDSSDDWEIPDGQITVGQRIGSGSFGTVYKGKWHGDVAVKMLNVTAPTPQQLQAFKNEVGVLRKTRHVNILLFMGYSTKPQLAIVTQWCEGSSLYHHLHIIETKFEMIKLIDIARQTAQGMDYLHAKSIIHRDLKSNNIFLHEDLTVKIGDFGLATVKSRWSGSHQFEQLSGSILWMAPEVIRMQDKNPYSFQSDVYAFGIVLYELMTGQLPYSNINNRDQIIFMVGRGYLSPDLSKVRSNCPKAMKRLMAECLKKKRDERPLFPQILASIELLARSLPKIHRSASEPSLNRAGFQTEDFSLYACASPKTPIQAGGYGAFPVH
Assay [7] has the same target. The note with it: at 1 µM.
For assay [8], the system named is Serine/threonine-protein kinase B-raf (Homo sapiens), P15056 [V600E]. Conditions: at 0.1 µM.
Chain of Serine/threonine-protein kinase B-raf (Homo sapiens), P15056 [V600E] (P15056 whole entry V600E): as the sequence (P15056 whole entry) above, with V600E counted along it
For assay [9] the test system is unchanged. The note with it: at 1 µM.
The target in assay [10] is RAF proto-oncogene serine/threonine-protein kinase (Homo sapiens) (UniProt P04049). The note with it: at 0.1 µM.
Chain of RAF proto-oncogene serine/threonine-protein kinase (Homo sapiens) (P04049 whole entry): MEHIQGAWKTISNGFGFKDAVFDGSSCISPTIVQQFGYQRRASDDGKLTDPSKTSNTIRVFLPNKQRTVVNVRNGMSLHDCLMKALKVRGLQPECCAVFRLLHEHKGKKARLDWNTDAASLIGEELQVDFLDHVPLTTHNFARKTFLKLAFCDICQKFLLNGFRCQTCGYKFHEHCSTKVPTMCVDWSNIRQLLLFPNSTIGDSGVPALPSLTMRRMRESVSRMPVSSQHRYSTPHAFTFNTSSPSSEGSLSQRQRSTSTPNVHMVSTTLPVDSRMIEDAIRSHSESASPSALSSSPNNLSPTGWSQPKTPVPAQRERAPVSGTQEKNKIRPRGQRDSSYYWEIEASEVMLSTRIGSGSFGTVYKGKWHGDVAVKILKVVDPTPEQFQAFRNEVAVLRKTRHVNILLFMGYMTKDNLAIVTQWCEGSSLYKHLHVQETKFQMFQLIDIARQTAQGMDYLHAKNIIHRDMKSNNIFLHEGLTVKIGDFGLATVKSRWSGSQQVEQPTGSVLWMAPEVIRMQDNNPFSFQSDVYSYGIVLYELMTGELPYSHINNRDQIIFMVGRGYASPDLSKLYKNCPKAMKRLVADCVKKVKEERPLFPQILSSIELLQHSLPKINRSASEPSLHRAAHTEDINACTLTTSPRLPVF
Assay [11] shares this target. Conditions: at 1 µM.
Assay [12] has as its target T3, Interleukin-1 receptor-associated kinase 4 (Homo sapiens) (UniProt Q9NWZ3).
T3 sequence (whole entry): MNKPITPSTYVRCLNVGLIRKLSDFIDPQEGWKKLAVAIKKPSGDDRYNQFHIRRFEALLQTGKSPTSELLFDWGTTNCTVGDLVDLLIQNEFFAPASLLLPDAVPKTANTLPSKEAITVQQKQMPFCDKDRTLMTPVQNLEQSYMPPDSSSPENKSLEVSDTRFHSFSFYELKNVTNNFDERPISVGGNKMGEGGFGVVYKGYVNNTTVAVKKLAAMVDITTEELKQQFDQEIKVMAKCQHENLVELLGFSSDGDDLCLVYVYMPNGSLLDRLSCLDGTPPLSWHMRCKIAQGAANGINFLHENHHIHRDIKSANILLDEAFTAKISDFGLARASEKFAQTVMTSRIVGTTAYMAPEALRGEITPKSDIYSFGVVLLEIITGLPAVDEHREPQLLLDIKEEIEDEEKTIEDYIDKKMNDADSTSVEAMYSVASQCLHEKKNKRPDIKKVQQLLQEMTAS
Conditions: at 0.1 µM.

For assay [13], the target named is T3, Interleukin-1 receptor-associated kinase 4 (Homo sapiens). The note with it: at 1 µM.
Assay [14] addresses Leucine-rich repeat serine/threonine-protein kinase 2 (Homo sapiens) (UniProt Q5S007). The note with it: at 0.1 µM.
The target is the same in assay [15]. The note with it: at 1 µM.
The test system of assay [16] is Leucine-rich repeat serine/threonine-protein kinase 2 (Homo sapiens), Q5S007 [G2019S]. The note with it: at 0.1 µM.
Chain of Leucine-rich repeat serine/threonine-protein kinase 2 (Homo sapiens), Q5S007 [G2019S] (Q5S007 whole entry G2019S): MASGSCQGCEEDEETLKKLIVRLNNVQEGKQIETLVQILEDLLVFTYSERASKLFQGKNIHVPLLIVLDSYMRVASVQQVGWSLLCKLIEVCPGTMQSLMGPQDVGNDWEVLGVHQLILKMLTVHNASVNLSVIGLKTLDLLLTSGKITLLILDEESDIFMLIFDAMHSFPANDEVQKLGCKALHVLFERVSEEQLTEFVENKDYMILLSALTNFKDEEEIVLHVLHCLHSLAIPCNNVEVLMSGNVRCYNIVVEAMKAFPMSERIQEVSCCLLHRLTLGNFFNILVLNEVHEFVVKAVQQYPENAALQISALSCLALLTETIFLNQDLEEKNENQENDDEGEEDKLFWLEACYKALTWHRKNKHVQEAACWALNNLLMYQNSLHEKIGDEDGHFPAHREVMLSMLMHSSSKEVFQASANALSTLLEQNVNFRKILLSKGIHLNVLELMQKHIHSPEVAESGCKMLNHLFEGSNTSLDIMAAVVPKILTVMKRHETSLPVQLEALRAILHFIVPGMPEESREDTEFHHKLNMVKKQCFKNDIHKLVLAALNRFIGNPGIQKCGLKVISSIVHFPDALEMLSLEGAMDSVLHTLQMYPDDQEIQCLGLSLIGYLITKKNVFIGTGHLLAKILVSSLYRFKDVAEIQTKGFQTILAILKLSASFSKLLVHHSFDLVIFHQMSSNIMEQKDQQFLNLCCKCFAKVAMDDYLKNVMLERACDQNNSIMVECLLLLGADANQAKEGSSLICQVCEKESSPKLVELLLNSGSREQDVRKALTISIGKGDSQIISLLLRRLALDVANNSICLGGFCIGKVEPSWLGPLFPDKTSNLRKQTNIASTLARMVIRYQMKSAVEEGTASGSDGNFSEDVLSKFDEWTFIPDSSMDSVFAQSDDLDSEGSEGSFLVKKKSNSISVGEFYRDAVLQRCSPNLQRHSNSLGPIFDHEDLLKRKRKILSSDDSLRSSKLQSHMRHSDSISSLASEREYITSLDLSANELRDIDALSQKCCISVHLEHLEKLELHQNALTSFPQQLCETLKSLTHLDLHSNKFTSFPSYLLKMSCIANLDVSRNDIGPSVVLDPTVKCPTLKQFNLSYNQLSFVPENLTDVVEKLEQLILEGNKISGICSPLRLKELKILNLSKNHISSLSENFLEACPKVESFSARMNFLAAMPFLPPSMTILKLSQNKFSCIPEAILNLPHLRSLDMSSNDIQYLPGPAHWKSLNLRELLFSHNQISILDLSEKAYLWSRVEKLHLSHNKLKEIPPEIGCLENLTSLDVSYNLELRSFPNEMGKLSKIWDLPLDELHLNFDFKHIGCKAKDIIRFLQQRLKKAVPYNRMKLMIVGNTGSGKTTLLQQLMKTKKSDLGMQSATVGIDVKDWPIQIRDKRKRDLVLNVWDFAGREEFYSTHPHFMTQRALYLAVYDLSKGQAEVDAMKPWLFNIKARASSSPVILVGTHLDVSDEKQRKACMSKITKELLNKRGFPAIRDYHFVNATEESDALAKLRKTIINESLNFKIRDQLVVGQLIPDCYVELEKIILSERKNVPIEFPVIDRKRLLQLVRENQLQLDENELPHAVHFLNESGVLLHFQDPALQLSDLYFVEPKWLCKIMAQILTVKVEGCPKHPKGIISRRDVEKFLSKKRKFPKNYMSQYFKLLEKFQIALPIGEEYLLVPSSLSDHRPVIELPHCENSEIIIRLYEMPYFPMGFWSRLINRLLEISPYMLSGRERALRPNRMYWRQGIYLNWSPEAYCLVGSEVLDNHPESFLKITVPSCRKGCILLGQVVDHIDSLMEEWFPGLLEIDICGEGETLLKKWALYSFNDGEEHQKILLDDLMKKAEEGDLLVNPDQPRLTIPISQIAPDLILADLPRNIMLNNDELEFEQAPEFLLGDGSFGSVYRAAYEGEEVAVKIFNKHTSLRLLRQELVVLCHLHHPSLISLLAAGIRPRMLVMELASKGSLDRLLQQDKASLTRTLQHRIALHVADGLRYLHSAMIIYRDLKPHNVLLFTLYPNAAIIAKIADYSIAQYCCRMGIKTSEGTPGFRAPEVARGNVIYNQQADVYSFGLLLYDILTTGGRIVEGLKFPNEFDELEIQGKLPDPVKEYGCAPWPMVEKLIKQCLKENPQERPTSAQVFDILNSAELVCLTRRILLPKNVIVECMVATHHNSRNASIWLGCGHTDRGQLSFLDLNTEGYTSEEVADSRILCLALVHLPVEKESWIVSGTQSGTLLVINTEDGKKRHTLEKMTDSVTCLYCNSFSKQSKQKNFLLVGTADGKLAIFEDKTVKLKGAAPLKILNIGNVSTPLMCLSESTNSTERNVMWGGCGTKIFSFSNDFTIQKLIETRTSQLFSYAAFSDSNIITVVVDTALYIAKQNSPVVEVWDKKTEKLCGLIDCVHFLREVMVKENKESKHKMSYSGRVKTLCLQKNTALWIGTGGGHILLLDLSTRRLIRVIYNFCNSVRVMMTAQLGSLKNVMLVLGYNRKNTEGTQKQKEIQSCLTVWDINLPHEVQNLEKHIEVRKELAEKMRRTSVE
The test system is the same in assay [17]. Conditions: at 1 µM.

Chain of Leucine-rich repeat serine/threonine-protein kinase 2 (Homo sapiens) (Q5S007 whole entry): as the sequence (Q5S007 whole entry G2019S) above, with S2019G counted along it

`Cc1cc(O)cc(C)c1/C=C/c1cncc(C(N)=O)c1`: the inhibition – broadly, the drop in the measured response relative to a control, in per cent – in [1] turned out to be 6.32%; in assay [2], 6.53%; in [3], 32.2%; in assay [4], 2.11%; in assay [5], 2.46%; in assay [6] it was 4.77%. Besides, the inhibition in assay [7] is 11.2%; in assay [8], 3.8%; in assay [9], 8.78%; in assay [10], -1.23%; in assay [11], 5.31%; in assay [12], -1.86%. Moreover, the inhibition was determined as 0.71% in assay [13]; 1.8% in assay [14]; 6.26% in assay [15]; 3.18% in assay [16]; 13.3% in [17].
Take `c1cnn2ncc(-c3ccnc(NCCCN4CCOCC4)n3)c2c1`: the inhibition was 2.64% in assay [1]; 2.68% in assay [2]; 0.1% in assay [3]; 2.13% in assay [4]; 2.9% in [5]; 5.35% in assay [6]. The inhibition was 7.07% in assay [7]; 5.41% in [8]; 5.03% in [9]; 2.81% in assay [10]; -5.16% in [11]; 2.04% in assay [12]. For the same molecule, the inhibition was 1.39% in assay [13]; 1.69% in [14]; 1.57% in assay [15]; 2.1% in assay [16]; 5.03% in assay [17].
As to `Cn1c(-c2nonc2N)nc2cnccc21`, the inhibition in [1] was determined as 0.09%; in assay [2], 1.37%; in assay [3], 1.42%; in [4], 3.27%; in assay [5], 1.74%; in assay [6], 4.15%. Further, the inhibition is 3.62% in assay [7]; 4.29% in assay [8]; 3.98% in assay [9]; 2.49% in [10]; 8.87% in assay [11]; 3.47% in [12]. The inhibition worked out at 1.21% in [13]; 2.89% in assay [14]; 10.6% in assay [15]; 4.16% in assay [16]; 20.5% in assay [17].
Consider `NS(=O)(=O)c1ccc(N/N=C2\C(=O)Nc3ccc(C(=O)NCc4ccncc4)cc32)cc1`, for which the inhibition in [1] was found to be 8.28%; in assay [2], 4.07%; in assay [3] it was 17.1%; in assay [4], 2.55%; in assay [5], 3.8%; in assay [6], 14.8%. The inhibition in [7] is 56.7%; in assay [8], 15.1%; in [9], 56.3%; in [10], 0.58%; in assay [11] it was -3.37%; in [12], -2.46%. Moreover, the inhibition in assay [13] amounted to 1.57%; in assay [14], 5.05%; in assay [15], 11.6%; in assay [16] it was 6.07%; in [17], 30.8%.
As for `CCS(=O)(=O)c1ccc(OC)c(Nc2ncc(-c3cccc(F)c3)o2)c1`, the inhibition in [1] worked out at 26.2%; in assay [2], 75.9%; in assay [3] it was 96.3%; in assay [4], 1.94%; in assay [5], 5.25%; in assay [6] it was 7.42%. The inhibition is 10% in [7]; 4.95% in [8]; 4.95% in [9]; 1.22% in assay [10]; -3.37% in assay [11]; 2.36% in assay [12]. For the same molecule, the inhibition in [13] stood at 5.42%; in assay [14], 2.2%; in assay [15], 14.5%; in assay [16], 6.1%; in [17], 27.9%.
For `CNC(=O)c1ncccc1Nc1nc(Nc2cc3c(cc2OC)CCCN3C(=O)CN(C)C)nc2[nH]ccc12`, the inhibition in assay [1] was 5.61%; in assay [2] it was 0.73%; in [3], -1.63%; in [4] it was -0.5%; in [5], 2.99%; in [6], 4.31%. For the same molecule, the inhibition in [7] was 4.44%; in [8], 5.35%; in assay [9] it was 9.32%; in assay [10], -1.22%; in assay [11] it was -9.95%; in assay [12] it was -0.32%. Also, the inhibition turned out to be 2.65% in [13]; 29.7% in [14]; 26.6% in assay [15]; 65.3% in assay [16]; 64.5% in [17].
Consider `CS(=O)(=O)CCNCc1ccc(-c2ccc3ncnc(Nc4ccc(OCc5ccccc5)cc4)c3c2)o1`, for which the inhibition in assay [1] stood at 4.25%; in assay [2], 9.54%; in [3] it was 42.1%; in assay [4] it was 0.98%; in [5] it was 2.51%; in [6], 4.6%. Further, the inhibition in assay [7] was 6.13%; in [8], 3.8%; in assay [9] it was 3.33%; in [10] it was -0.67%; in [11], 2.22%; in assay [12], 1.54%. The inhibition in assay [13] turned out to be 1.78%; in assay [14], 3.3%; in assay [15], 6.64%; in assay [16] it was 2.93%; in [17], 7.35%.
With `CC1(C)CC(n2cnc(-c3ccc(F)cc3)c2-c2ccnc(N)n2)CC(C)(C)N1`, the inhibition is 5.65% in [1]; 0.2% in [2]; 7.25% in [3]; 0.52% in assay [4]; 2.37% in [5]; 1.97% in assay [6]. For the same molecule, the inhibition in [7] amounted to 1.13%; in assay [8], 1.52%; in assay [9], 0.8%; in [10], 6.47%; in [11], 2.12%; in assay [12] it was 4.73%. Also, the inhibition in assay [13] came out at 0.49%; in assay [14] it was 0.31%; in assay [15] it was 5.05%; in assay [16], 2.37%; in assay [17], 6.19%.
